# Experimental data reported in the supplement of paper PMC4466140.
# Target: AgAbp1
# Assay: SPOT peptide array binding signal intensity (averaged, normalized) (arbitrary units (background-subtracted, floor 0; scale differs between SH3 domains)); higher = stronger binding of the SH3 domain to the peptide
# In short: (§1)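 GST-SH3 fusions from four yeast species, purified on glutathione Sepharose, were incubated at 10 μg/ml overnight at 4°C on membranes of synthetic 15-mer peptides in which cysteines were replaced with serines. Binding signal is the normalized, background-subtracted spot intensity averaged over replicates, in domain-specific arbitrary units.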
row,Binder,SPOT peptide array binding signal intensity
1,LPPPPPPPPPPPLPQ,11

# Target: AgBbc1
# Assay: as above
# In short: as §1
row,Binder,SPOT peptide array binding signal intensity
1,LPPPPPPPPPPPLPQ,1.25

# Target: AgBem1-D1
# Assay: as above
# In short: as §1
row,Binder,SPOT peptide array binding signal intensity
1,LPPPPPPPPPPPLPQ,≤ 0

# Target: AgBzz1-D1
# Assay: as above
# In short: as §1
row,Binder,SPOT peptide array binding signal intensity
1,LPPPPPPPPPPPLPQ,42.5

# Target: AgBzz1-D2
# Assay: as above
# In short: as §1
row,Binder,SPOT peptide array binding signal intensity
1,LPPPPPPPPPPPLPQ,1

# Target: AgCyk3
# Assay: as above
# In short: as §1
row,Binder,SPOT peptide array binding signal intensity
1,LPPPPPPPPPPPLPQ,1

# Target: AgFus1
# Assay: as above
# In short: as §1
row,Binder,SPOT peptide array binding signal intensity
1,LPPPPPPPPPPPLPQ,3

# Target: AgHof1
# Assay: as above
# In short: as §1
row,Binder,SPOT peptide array binding signal intensity
1,LPPPPPPPPPPPLPQ,128

# Target: AgHse1
# Assay: as above
# In short: as §1
row,Binder,SPOT peptide array binding signal intensity
1,LPPPPPPPPPPPLPQ,21

# Target: AgLsb1
# Assay: as above
# In short: as §1
row,Binder,SPOT peptide array binding signal intensity
1,LPPPPPPPPPPPLPQ,1.5

# Target: AgLsb4
# Assay: as above
# In short: as §1
row,Binder,SPOT peptide array binding signal intensity
1,LPPPPPPPPPPPLPQ,≤ 0

# Target: AgMyo5
# Assay: as above
# In short: as §1
row,Binder,SPOT peptide array binding signal intensity
1,LPPPPPPPPPPPLPQ,640

# Target: AgNbp2
# Assay: as above
# In short: as §1
row,Binder,SPOT peptide array binding signal intensity
1,LPPPPPPPPPPPLPQ,28.5

# Target: AgRvs167
# Assay: as above
# In short: as §1
row,Binder,SPOT peptide array binding signal intensity
1,LPPPPPPPPPPPLPQ,≤ 0

# Target: AgSho1
# Assay: as above
# In short: as §1
row,Binder,SPOT peptide array binding signal intensity
1,LPPPPPPPPPPPLPQ,≤ 0

# Target: AgSla1-D1-D2
# Assay: as above
# In short: as §1
row,Binder,SPOT peptide array binding signal intensity
1,LPPPPPPPPPPPLPQ,4.5

# Target: AgSla1-D3
# Assay: as above
# In short: as §1
row,Binder,SPOT peptide array binding signal intensity
1,LPPPPPPPPPPPLPQ,≤ 0

# Target: CaAbp1-D1
# Assay: as above
# In short: as §1
row,Binder,SPOT peptide array binding signal intensity
1,LPPPPPPPPPPPLPQ,9

# Target: CaAbp1-D2
# Assay: as above
# In short: as §1
row,Binder,SPOT peptide array binding signal intensity
1,LPPPPPPPPPPPLPQ,≤ 0

# Target: CaBbc1
# Assay: as above
# In short: as §1
row,Binder,SPOT peptide array binding signal intensity
1,LPPPPPPPPPPPLPQ,≤ 0

# Target: CaBem1-D1
# Assay: as above
# In short: as §1
row,Binder,SPOT peptide array binding signal intensity
1,LPPPPPPPPPPPLPQ,3

# Target: CaBzz1-D1
# Assay: as above
# In short: as §1
row,Binder,SPOT peptide array binding signal intensity
1,LPPPPPPPPPPPLPQ,1990

# Target: CaBzz1-D2
# Assay: as above
# In short: as §1
row,Binder,SPOT peptide array binding signal intensity
1,LPPPPPPPPPPPLPQ,495

# Target: CaCyk3
# Assay: as above
# In short: as §1
row,Binder,SPOT peptide array binding signal intensity
1,LPPPPPPPPPPPLPQ,≤ 0

# Target: CaFus1
# Assay: as above
# In short: as §1
row,Binder,SPOT peptide array binding signal intensity
1,LPPPPPPPPPPPLPQ,≤ 0

# Target: CaHof1
# Assay: as above
# In short: as §1
row,Binder,SPOT peptide array binding signal intensity
1,LPPPPPPPPPPPLPQ,≤ 0

# Target: CaHse1
# Assay: as above
# In short: as §1
row,Binder,SPOT peptide array binding signal intensity
1,LPPPPPPPPPPPLPQ,5.75

# Target: CaLsb1
# Assay: as above
# In short: as §1
row,Binder,SPOT peptide array binding signal intensity
1,LPPPPPPPPPPPLPQ,≤ 0

# Target: CaLsb4
# Assay: as above
# In short: as §1
row,Binder,SPOT peptide array binding signal intensity
1,LPPPPPPPPPPPLPQ,≤ 0

# Target: CaMyo5
# Assay: as above
# In short: as §1
row,Binder,SPOT peptide array binding signal intensity
1,LPPPPPPPPPPPLPQ,182

# Target: CaNbp2
# Assay: as above
# In short: as §1
row,Binder,SPOT peptide array binding signal intensity
1,LPPPPPPPPPPPLPQ,10

# Target: CaRvs167
# Assay: as above
# In short: as §1
row,Binder,SPOT peptide array binding signal intensity
1,LPPPPPPPPPPPLPQ,≤ 0

# Target: CaRvs167-3
# Assay: as above
# In short: as §1
row,Binder,SPOT peptide array binding signal intensity
1,LPPPPPPPPPPPLPQ,0.5

# Target: CaSho1
# Assay: as above
# In short: as §1
row,Binder,SPOT peptide array binding signal intensity
1,LPPPPPPPPPPPLPQ,4.5

# Target: CaSla1-D1-D2
# Assay: as above
# In short: as §1
row,Binder,SPOT peptide array binding signal intensity
1,LPPPPPPPPPPPLPQ,5.5

# Target: CaSla1-D3
# Assay: as above
# In short: as §1
row,Binder,SPOT peptide array binding signal intensity
1,LPPPPPPPPPPPLPQ,0.5

# Target: ScAbp1
# Assay: as above
# In short: as §1
row,Binder,SPOT peptide array binding signal intensity
1,LPPPPPPPPPPPLPQ,2.5

# Target: ScBbc1
# Assay: as above
# In short: as §1
row,Binder,SPOT peptide array binding signal intensity
1,LPPPPPPPPPPPLPQ,2.5

# Target: ScBem1-D1
# Assay: as above
# In short: as §1
row,Binder,SPOT peptide array binding signal intensity
1,LPPPPPPPPPPPLPQ,≤ 0

# Target: ScBzz1-D1
# Assay: as above
# In short: as §1
row,Binder,SPOT peptide array binding signal intensity
1,LPPPPPPPPPPPLPQ,16

# Target: ScBzz1-D2
# Assay: as above
# In short: as §1
row,Binder,SPOT peptide array binding signal intensity
1,LPPPPPPPPPPPLPQ,2

# Target: ScCyk3
# Assay: as above
# In short: as §1
row,Binder,SPOT peptide array binding signal intensity
1,LPPPPPPPPPPPLPQ,0.5

# Target: ScFus1
# Assay: as above
# In short: as §1
row,Binder,SPOT peptide array binding signal intensity
1,LPPPPPPPPPPPLPQ,≤ 0

# Target: ScHof1
# Assay: as above
# In short: as §1
row,Binder,SPOT peptide array binding signal intensity
1,LPPPPPPPPPPPLPQ,9.25

# Target: ScHse1
# Assay: as above
# In short: as §1
row,Binder,SPOT peptide array binding signal intensity
1,LPPPPPPPPPPPLPQ,23

# Target: ScLsb1
# Assay: as above
# In short: as §1
row,Binder,SPOT peptide array binding signal intensity
1,LPPPPPPPPPPPLPQ,0.5

# Target: ScLsb2
# Assay: as above
# In short: as §1
row,Binder,SPOT peptide array binding signal intensity
1,LPPPPPPPPPPPLPQ,≤ 0

# Target: ScLsb3
# Assay: as above
# In short: as §1
row,Binder,SPOT peptide array binding signal intensity
1,LPPPPPPPPPPPLPQ,54

# Target: ScLsb4
# Assay: as above
# In short: as §1
row,Binder,SPOT peptide array binding signal intensity
1,LPPPPPPPPPPPLPQ,1.5

# Target: ScMyo3
# Assay: as above
# In short: as §1
row,Binder,SPOT peptide array binding signal intensity
1,LPPPPPPPPPPPLPQ,1930

# Target: ScMyo5
# Assay: as above
# In short: as §1
row,Binder,SPOT peptide array binding signal intensity
1,LPPPPPPPPPPPLPQ,933

# Target: ScNbp2
# Assay: as above
# In short: as §1
row,Binder,SPOT peptide array binding signal intensity
1,LPPPPPPPPPPPLPQ,16

# Target: ScPex13
# Assay: as above
# In short: as §1
row,Binder,SPOT peptide array binding signal intensity
1,LPPPPPPPPPPPLPQ,41.8

# Target: ScRvs167
# Assay: as above
# In short: as §1
row,Binder,SPOT peptide array binding signal intensity
1,LPPPPPPPPPPPLPQ,≤ 0

# Target: ScSho1
# Assay: as above
# In short: as §1
row,Binder,SPOT peptide array binding signal intensity
1,LPPPPPPPPPPPLPQ,≤ 0

# Target: ScSla1-D1-D2
# Assay: as above
# In short: as §1
row,Binder,SPOT peptide array binding signal intensity
1,LPPPPPPPPPPPLPQ,16.5

# Target: ScSla1-D3
# Assay: as above
# In short: as §1
row,Binder,SPOT peptide array binding signal intensity
1,LPPPPPPPPPPPLPQ,≤ 0

# Target: SpAbp1-D1
# Assay: as above
# In short: as §1
row,Binder,SPOT peptide array binding signal intensity
1,LPPPPPPPPPPPLPQ,3

# Target: SpBbc1
# Assay: as above
# In short: as §1
row,Binder,SPOT peptide array binding signal intensity
1,LPPPPPPPPPPPLPQ,0.5

# Target: SpBzz1-D1
# Assay: as above
# In short: as §1
row,Binder,SPOT peptide array binding signal intensity
1,LPPPPPPPPPPPLPQ,4870

# Target: SpBzz1-D2
# Assay: as above
# In short: as §1
row,Binder,SPOT peptide array binding signal intensity
1,LPPPPPPPPPPPLPQ,7.5

# Target: SpCyk3
# Assay: as above
# In short: as §1
row,Binder,SPOT peptide array binding signal intensity
1,LPPPPPPPPPPPLPQ,≤ 0

# Target: SpHof1
# Assay: as above
# In short: as §1
row,Binder,SPOT peptide array binding signal intensity
1,LPPPPPPPPPPPLPQ,≤ 0

# Target: SpHof1-2
# Assay: as above
# In short: as §1
row,Binder,SPOT peptide array binding signal intensity
1,LPPPPPPPPPPPLPQ,≤ 0

# Target: SpHof1-3
# Assay: as above
# In short: as §1
row,Binder,SPOT peptide array binding signal intensity
1,LPPPPPPPPPPPLPQ,0.5

# Target: SpHse1
# Assay: as above
# In short: as §1
row,Binder,SPOT peptide array binding signal intensity
1,LPPPPPPPPPPPLPQ,2.25

# Target: SpLsb1
# Assay: as above
# In short: as §1
row,Binder,SPOT peptide array binding signal intensity
1,LPPPPPPPPPPPLPQ,≤ 0

# Target: SpLsb4
# Assay: as above
# In short: as §1
row,Binder,SPOT peptide array binding signal intensity
1,LPPPPPPPPPPPLPQ,≤ 0

# Target: SpMyo1
# Assay: as above
# In short: as §1
row,Binder,SPOT peptide array binding signal intensity
1,LPPPPPPPPPPPLPQ,1520

# Target: SpNbp2
# Assay: as above
# In short: as §1
row,Binder,SPOT peptide array binding signal intensity
1,LPPPPPPPPPPPLPQ,2

# Target: SpPex13
# Assay: as above
# In short: as §1
row,Binder,SPOT peptide array binding signal intensity
1,LPPPPPPPPPPPLPQ,≤ 0

# Target: SpRvs167
# Assay: as above
# In short: as §1
row,Binder,SPOT peptide array binding signal intensity
1,LPPPPPPPPPPPLPQ,5.33

# Target: SpSla1-D1-D2
# Assay: as above
# In short: as §1
row,Binder,SPOT peptide array binding signal intensity
1,LPPPPPPPPPPPLPQ,3

# Target: SpSla1-D3
# Assay: as above
# In short: as §1
row,Binder,SPOT peptide array binding signal intensity
1,LPPPPPPPPPPPLPQ,≤ 0
